Screens (PubChem BioAssay)
Most compounds without a hit are left out; they make up all but 12% or so of the library.
G9a inh: blocks human histone lysine methyltransferase G9a. G9a H3K9 monomethylation, AlphaScreen, 2 h. Potency, µM (highest dose often 102 µM), inactives show at the highest dose activity, negative = inhibition, actives largely listed as inhibitors. 8.8% of 350,000 active. AID 504332; further: on the % scale 0 is the no-effect control and ±100 the full control effect; nearly all actives have a fitted effect of over 75% in size
Target sequence (Q96KQ7 913-1193 limits assumed): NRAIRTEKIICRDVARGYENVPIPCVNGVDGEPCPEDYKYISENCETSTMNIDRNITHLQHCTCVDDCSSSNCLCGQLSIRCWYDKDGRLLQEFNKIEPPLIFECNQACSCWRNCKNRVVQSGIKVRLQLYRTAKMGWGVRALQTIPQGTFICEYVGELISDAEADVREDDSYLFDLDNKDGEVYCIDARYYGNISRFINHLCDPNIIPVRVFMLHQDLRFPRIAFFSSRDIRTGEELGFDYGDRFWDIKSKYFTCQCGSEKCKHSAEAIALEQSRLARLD
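Quantitative HTS format: methyltransferase activity on a biotin-tagged H3K9 peptide is measured by AlphaScreen, using a rabbit anti-monomethyl-H3K9 antibody with streptavidin donor and anti-IgG acceptor beads. Final levels are 20 nM enzyme, 500 nM peptide, 20 uM SAM; 2 h RT.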
Sfp inh: blocks B. subtilis Sfp PPTase activity | Q9F4F7 | 3.5% of 310,000 active | Biochemical Sfp PPTase activity, qHTS | Potency, µM, for the others: largest response in the series, negative = inhibition, usual class: inhibitors;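 further: the enzyme is Sfp with the accession as filed and its product quenches rhodamine fluorescence; 0% = enzyme reaction without inhibitor and -100% = no enzyme wells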
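Reaction rates are the 30-min fluorescence difference (ex 525, em 598 nm) in wells containing 15 nM Sfp, 5 uM rhodamine-CoA and 12.5 uM BHQ-2-YbbR at pH 7.6 with 10 mM MgCl2.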
JMJD2A Tudor: inhibitors of human JMJD2A Tudor domain; O75164; AlphaScreen JMJD2A-Tudor / H3K4me3 peptide binding; Potency, µM (series often up to 114 µM), without a hit: at the highest dose activity change, negative = inhibition, most hits filed as inhibitors; 4.4% of 390,000 active; further: on the % scale 0 is the no-effect control and ±100 the full control effect; nearly all actives have a fitted effect of over 50% in size
L3MBTL1 inh: inhibitors of human L3MBTL1. AlphaScreen L3MBTL1–H3K9me1 peptide binding. Potency, µM (highest dose often 57.1 µM), inactives show top-dose activity, negative = inhibition, usual class: inhibitors. 0.66% of 230,000 active. AID 485360; further: on the % scale 0 is the no-effect control and ±100 the full control effect; nearly all actives have a fitted effect of over 60% in size
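AlphaScreen proximity signal between nickel-chelate acceptor and streptavidin donor beads (final 10 ug/mL) reports binding of 50 nM L3MBTL1 to 75 nM biotin-H3 K9me1 peptide; complex incubated with compounds 30 min at room temperature; cefsulodin titration as control.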
BAZ2B inh: inhibitors of human BAZ2B bromodomain; Q9UIF8; AlphaScreen BAZ2B-H3K14Ac peptide displacement; Potency, µM (titrated, usually from 114 µM), inactives show at the highest dose activity change, negative = inhibition, most hits filed as inhibitors; 4.4% of 360,000 active; further: on the % scale 0 is the no-effect control and ±100 the full control effect; nearly all actives have a fitted effect of over 60% in size
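BAZ2B (50 nM) with biotin-H3(5-23)K14Ac peptide (50 nM) in PBS pH 7.4, 0.01% Tween-20, preformed 30 min, then compound 30 min at room temperature; top concentration 110uM. AlphaScreen streptavidin donor/nickel chelate acceptor beads (10 ug/mL final), 20 min dark, signal read.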
HP1b binding inh: blocks HP1-beta chromodomain binding to methylated histone tails. AlphaScreen HP1-beta / biotin-H3K9me3 peptide binding. Potency, µM (highest dose often 114 µM), for the others: top-dose activity change, negative = inhibition, hits mostly inhibitors. 0.56% of 390,000 active; further: nearly all actives have a fitted effect of over 70% in size
Target sequence (P83916 whole entry, looked up): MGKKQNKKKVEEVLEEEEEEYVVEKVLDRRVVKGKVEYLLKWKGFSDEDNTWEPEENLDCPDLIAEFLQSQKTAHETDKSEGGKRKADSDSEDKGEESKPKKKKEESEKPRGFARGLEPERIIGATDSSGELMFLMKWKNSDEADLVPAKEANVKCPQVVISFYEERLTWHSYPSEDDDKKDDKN
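HP1-beta protein (50 nM final) preincubated 30 min at room temperature with biotinylated H3(1-18)K9me3 peptide (50 nM) in PBS pH 7.4, 0.01% Tween-20, then compound added for 30 min. AlphaScreen streptavidin donor/nickel chelate acceptor beads (10 ug/mL final), 30 min dark, luminescence read.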
* marks the source's active call; other numbers are inactive results; ? = inconclusive; . = no result given; ! = not active in a repeat; [ ] = another dose, or the depositor's remark. The call rests on the fitted dose curve; in most records, active means well fitted curve in the direction sought with a large enough effect; inconclusive means small, poorly fitted or top-dose-only effect, or another doubt; inactive means no such curve, though single readings can be large; an effect the other way counts as inactive or inconclusive. Potency means the concentration at half of the fitted maximal effect.

SMILES	G9a inh	Sfp inh	JMJD2A Tudor	L3MBTL1 inh	BAZ2B inh	HP1b binding inh
Cc1cc(=O)[nH]c2nnc(SCC(=O)Nc3ccc(F)cc3F)n12	-1%[59 µM]	.	0%	.	4%	46%
C=C1c2c(Cl)ccc(O)c2C(O)=C2C(=O)[C@@]3(O)C(O)=C(C(N)=O)C(=O)[C@@H](N(C)C)[C@@H]3[C@@H](O)[C@H]12	11µM*	10%	.	.	.	.
CN(C)c1ccc(NC(=O)CSc2nc(C3CC3)nc3ccccc23)cc1	4.5µM*	-22%	?	.	-11%	-5%
CCOC(=O)c1[nH]c2ccc(F)cc2c1NC(=O)CCN1CCOCC1	-36%	-1%	-2%	6%	-12%	5%
COc1ccc(NCc2n[nH]nc2-c2ccccc2)cc1Cl	?	16%	?	-12%	40µM*	-16%
COc1ccc(NC(=O)Nc2nnc(SCC(=O)Nc3cccc(C)c3C)s2)cc1	-2%[59 µM]	.	-3%	.	11%	78%
CC(C)Oc1ccc(C(=O)O)c(C(=O)O)c1	0%	-10%	79µM*	0%	-39%	4%
Cc1nn(CCO)c2ncc(C(=O)c3cc(Cl)ccc3O)cc12	8%	13%	-14%	.	5%	3%
O=C(NCc1cccs1)c1ccc(CSc2nc3ccncc3n2Cc2ccccc2F)cc1	0%[59 µM]	.	-24%	.	19%	69%
CCn1c2ccccc2c2cc(NC(=O)CSc3nnc(C4CC4)n3Cc3ccco3)ccc21	10µM*	-7%	-32%	?	-8%	3%
Cc1cc(-n2c(C)cc(C(=O)CSc3nncn3C)c2C)no1	.	.	-28%	-2%	.	8%
O=C(Nc1ccc(N2CCCCC2)cc1)c1ccc(F)cc1F	.	5%	-16%	-8%	-6%	7%
Cn1nc(-c2ccccc2)c(CO)c1Oc1ccc(F)cc1	19%	8%	20µM*	.	-13%	-5%
COc1ccc(C(=O)C2C(=O)C(=O)N(Cc3ccco3)C2c2cccs2)cc1 (configuration not stated)	.	.	-20%[57.1 µM]	.	.	-16%[57 µM]
c1ccc(C2Nc3cccc4cccc(c34)N2)cc1	13µM*	28µM*	?	-7%	?	?
Cc1csc2nc(CSc3nc4ccccc4o3)cn12	?	56µM*	-19%	31%	-5%	15%
Cc1cc(=O)oc2c(CN(C)Cc3ccccc3)c(O)ccc12	-65%[59 µM]	-11%	4%	7%	-6%	45%
CCOC(=O)NC[C@H](Cc1ccc(OCCc2nc(-c3ccccc3)oc2C)cc1)N/C(C)=C\C(=O)c1ccc(C(F)(F)F)cc1	.	11%	.	.	.	.
CC(C)CCNC(=O)CN1C(=O)CSc2ccc(S(=O)(=O)N3CCC(C)CC3)cc21	6%[59 µM]	.	-13%	.	0%	40%
CC1(C)CC(=O)N(Cc2ccccc2)C(=O)C1	8%	8%	-8%	7%	2%	40%
COc1ccc(C2/C=C\CN(C(=O)C3CCCCC3)C(C)C(=O)N2Cc2ccc(F)cc2)cc1 (configuration not stated)	.	-2%	-19%	.	.	16%
O=C(NCc1ccccc1)/C(=C\c1ccccc1)NC(=O)c1ccco1	27%	8%	-20%	.	-11%	21%
CCc1sc(/C=C(/C#N)C(N)=S)cc1[N+](=O)[O-]	13µM*	2.8µM*	?	.	?	?
O=C(Nc1ccc(C(=O)OCc2cc(=O)n3nc(C4CC4)sc3n2)cc1)c1ccccc1	?	.	-5%	.	-4%	28%
CCOC(=O)C1=C(COC(=O)CCOc2cccc(C)c2)NC(=O)NC1C (configuration not stated)	10%	.	-6%	5%	11%	15%
SMILES	G9a inh	Sfp inh	JMJD2A Tudor	L3MBTL1 inh	BAZ2B inh	HP1b binding inh
Cc1cc(=S)cc(C)n1CCCn1ccnc1	25µM*	4%	-20%	8%	.	18%
Cc1cc(C(C)(C)C)ccc1OCCCCN1CCCC1	?	5%	7.1µM*	-22%	-29%	-4%
COc1cc(C(C(=O)NCC2CCCO2)N(C(=O)Cn2nnc3ccccc32)c2ccc(C(C)=O)cc2)ccc1O (configuration not stated)	?	7%	-13%	.	0%	19%
CC1=C(c2ccc(Cl)cc2)S(=O)(=O)N=C1N1CCN(c2cccc(C)c2)C(C)C1 (configuration not stated)	-53%[59 µM]	.	-21%	.	-7%	24%
Cc1ccc(NC(=O)C2CCN(C(=O)c3cnn(-c4ccccc4)c3-n3cccc3)CC2)cc1C	8%[59 µM]	.	-18%	.	-21%	16%
COc1cccc(C(c2sc3nc(-c4ccco4)nn3c2O)N2CCC(O)CC2)c1 (configuration not stated)	?	.	-11%	.	5%	89%
Oc1ccc(C(=S)N2CCN(c3cccc(Cl)c3)CC2)cc1	5µM*	16µM*	56µM*	-26%	40µM*	?
Cc1cccc(C)c1NC(=O)CN(C)C(=O)CCc1nc2sc3c(c2c(=O)[nH]1)CCCC3	10%[12.7 µM]	.	-24%	-29%	?	27%
Cc1cccc(NC(c2ccccc2C)c2ccc3ccc(C)nc3c2O)n1 (configuration not stated)	?	.	?	.	22µM*	-13%
COc1cc(CC(CC(=O)O)CC(C)OCc2ccccc2)cc(OC)c1 (configuration not stated)	1.4µM*	6%	14%	4%	11%	23%
CC(=O)N1CCC(N(CCN2CCOCC2)C(=S)Nc2ccc(C)cc2)CC1	?	50µM*	-20%	.	-9%	32%
O=C(O)c1ccccc1C(=O)Nc1n[nH]c(=S)s1	1.4µM*	10µM*	13µM*	?	32µM*	28µM*
O=C(NC(=S)Nc1cc(Cl)ccc1O)c1cccc(Br)c1	71µM*	-12%	-10%	36%	-4%	6%
CCOC(=O)c1c(NC(=O)CCCOc2ccccc2C)sc2c1CCC(C)C2 (configuration not stated)	54%[59 µM]	.	28%	.	14%	62%
CC(C)n1c(CCC(=O)O)ccc1-c1ccccc1	?	14%	-23%	.	-31%	45%
CCc1ccccc1NC(=O)c1sc(-n2nc(C)c(Cc3ccccc3)c2C)nc1C	6%[59 µM]	.	1%	.	-18%	54%
